Test results taken from the supplement of paper PMC4466140.

target: AgAbp1; assay: SPOT peptide array binding signal intensity (averaged, normalized) (arbitrary units (background-subtracted, floor 0; scale differs between SH3 domains)); higher = stronger binding of the SH3 domain to the peptide
Summary of the method: (§1)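 E. coli BL21(DE3) was used to express GST-fused SH3 domains from four yeast species, which were then purified on glutathione Sepharose. These were incubated at 10 μg/ml in TBS-based blocking buffer overnight at 4°C on cellulose membranes carrying synthetic 15-mer peptides, in which cysteines were replaced by serines. Binding signal is the replicate average of normalized, background-subtracted spot intensity, in arbitrary units that differ between domains.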

Binder | SPOT peptide array binding signal intensity
MKRSRPSRSIPYTTP | 92

target: AgBbc1; assay: as above
Summary of the method: as §1

Binder | SPOT peptide array binding signal intensity
MKRSRPSRSIPYTTP | 65.5

target: AgBem1-D1; assay: as above
Summary of the method: as §1

Binder | SPOT peptide array binding signal intensity
MKRSRPSRSIPYTTP | 152

target: AgBzz1-D1; assay: as above
Summary of the method: as §1

Binder | SPOT peptide array binding signal intensity
MKRSRPSRSIPYTTP | 53

target: AgBzz1-D2; assay: as above
Summary of the method: as §1

Binder | SPOT peptide array binding signal intensity
MKRSRPSRSIPYTTP | 22

target: AgCyk3; assay: as above
Summary of the method: as §1

Binder | SPOT peptide array binding signal intensity
MKRSRPSRSIPYTTP | 8

target: AgFus1; assay: as above
Summary of the method: as §1

Binder | SPOT peptide array binding signal intensity
MKRSRPSRSIPYTTP | 121

target: AgHof1; assay: as above
Summary of the method: as §1

Binder | SPOT peptide array binding signal intensity
MKRSRPSRSIPYTTP | 23.5

target: AgHse1; assay: as above
Summary of the method: as §1

Binder | SPOT peptide array binding signal intensity
MKRSRPSRSIPYTTP | 274

target: AgLsb1; assay: as above
Summary of the method: as §1

Binder | SPOT peptide array binding signal intensity
MKRSRPSRSIPYTTP | 3.5

target: AgLsb4; assay: as above
Summary of the method: as §1

Binder | SPOT peptide array binding signal intensity
MKRSRPSRSIPYTTP | 37

target: AgMyo5; assay: as above
Summary of the method: as §1

Binder | SPOT peptide array binding signal intensity
MKRSRPSRSIPYTTP | 3.25

target: AgNbp2; assay: as above
Summary of the method: as §1

Binder | SPOT peptide array binding signal intensity
MKRSRPSRSIPYTTP | 324

target: AgRvs167; assay: as above
Summary of the method: as §1

Binder | SPOT peptide array binding signal intensity
MKRSRPSRSIPYTTP | 2.5

target: AgSho1; assay: as above
Summary of the method: as §1

Binder | SPOT peptide array binding signal intensity
MKRSRPSRSIPYTTP | 30.5

target: AgSla1-D1-D2; assay: as above
Summary of the method: as §1

Binder | SPOT peptide array binding signal intensity
MKRSRPSRSIPYTTP | 21.5

target: AgSla1-D3; assay: as above
Summary of the method: as §1

Binder | SPOT peptide array binding signal intensity
MKRSRPSRSIPYTTP | ≤ 0

target: CaAbp1-D1; assay: as above
Summary of the method: as §1

Binder | SPOT peptide array binding signal intensity
MKRSRPSRSIPYTTP | 504

target: CaAbp1-D2; assay: as above
Summary of the method: as §1

Binder | SPOT peptide array binding signal intensity
MKRSRPSRSIPYTTP | 476

target: CaBbc1; assay: as above
Summary of the method: as §1

Binder | SPOT peptide array binding signal intensity
MKRSRPSRSIPYTTP | 347

target: CaBem1-D1; assay: as above
Summary of the method: as §1

Binder | SPOT peptide array binding signal intensity
MKRSRPSRSIPYTTP | 47.5

target: CaBzz1-D1; assay: as above
Summary of the method: as §1

Binder | SPOT peptide array binding signal intensity
MKRSRPSRSIPYTTP | 172

target: CaBzz1-D2; assay: as above
Summary of the method: as §1

Binder | SPOT peptide array binding signal intensity
MKRSRPSRSIPYTTP | 158

target: CaCyk3; assay: as above
Summary of the method: as §1

Binder | SPOT peptide array binding signal intensity
MKRSRPSRSIPYTTP | 108

target: CaFus1; assay: as above
Summary of the method: as §1

Binder | SPOT peptide array binding signal intensity
MKRSRPSRSIPYTTP | 334

target: CaHof1; assay: as above
Summary of the method: as §1

Binder | SPOT peptide array binding signal intensity
MKRSRPSRSIPYTTP | ≤ 0

target: CaHse1; assay: as above
Summary of the method: as §1

Binder | SPOT peptide array binding signal intensity
MKRSRPSRSIPYTTP | 55.5

target: CaLsb1; assay: as above
Summary of the method: as §1

Binder | SPOT peptide array binding signal intensity
MKRSRPSRSIPYTTP | 2.75

target: CaLsb4; assay: as above
Summary of the method: as §1

Binder | SPOT peptide array binding signal intensity
MKRSRPSRSIPYTTP | 590

target: CaMyo5; assay: as above
Summary of the method: as §1

Binder | SPOT peptide array binding signal intensity
MKRSRPSRSIPYTTP | 13.8

target: CaNbp2; assay: as above
Summary of the method: as §1

Binder | SPOT peptide array binding signal intensity
MKRSRPSRSIPYTTP | 421

target: CaRvs167; assay: as above
Summary of the method: as §1

Binder | SPOT peptide array binding signal intensity
MKRSRPSRSIPYTTP | 18.3

target: CaRvs167-3; assay: as above
Summary of the method: as §1

Binder | SPOT peptide array binding signal intensity
MKRSRPSRSIPYTTP | 2

target: CaSho1; assay: as above
Summary of the method: as §1

Binder | SPOT peptide array binding signal intensity
MKRSRPSRSIPYTTP | 250

target: CaSla1-D1-D2; assay: as above
Summary of the method: as §1

Binder | SPOT peptide array binding signal intensity
MKRSRPSRSIPYTTP | 60

target: CaSla1-D3; assay: as above
Summary of the method: as §1

Binder | SPOT peptide array binding signal intensity
MKRSRPSRSIPYTTP | 14

target: ScAbp1; assay: as above
Summary of the method: as §1

Binder | SPOT peptide array binding signal intensity
MKRSRPSRSIPYTTP | 20

target: ScBbc1; assay: as above
Summary of the method: as §1

Binder | SPOT peptide array binding signal intensity
MKRSRPSRSIPYTTP | 18.8

target: ScBem1-D1; assay: as above
Summary of the method: as §1

Binder | SPOT peptide array binding signal intensity
MKRSRPSRSIPYTTP | 7

target: ScBzz1-D1; assay: as above
Summary of the method: as §1

Binder | SPOT peptide array binding signal intensity
MKRSRPSRSIPYTTP | 27

target: ScBzz1-D2; assay: as above
Summary of the method: as §1

Binder | SPOT peptide array binding signal intensity
MKRSRPSRSIPYTTP | 23

target: ScCyk3; assay: as above
Summary of the method: as §1

Binder | SPOT peptide array binding signal intensity
MKRSRPSRSIPYTTP | 37

target: ScFus1; assay: as above
Summary of the method: as §1

Binder | SPOT peptide array binding signal intensity
MKRSRPSRSIPYTTP | 129

target: ScHof1; assay: as above
Summary of the method: as §1

Binder | SPOT peptide array binding signal intensity
MKRSRPSRSIPYTTP | 0.5

target: ScHse1; assay: as above
Summary of the method: as §1

Binder | SPOT peptide array binding signal intensity
MKRSRPSRSIPYTTP | 570

target: ScLsb1; assay: as above
Summary of the method: as §1

Binder | SPOT peptide array binding signal intensity
MKRSRPSRSIPYTTP | 10.2

target: ScLsb2; assay: as above
Summary of the method: as §1

Binder | SPOT peptide array binding signal intensity
MKRSRPSRSIPYTTP | 4

target: ScLsb3; assay: as above
Summary of the method: as §1

Binder | SPOT peptide array binding signal intensity
MKRSRPSRSIPYTTP | 320

target: ScLsb4; assay: as above
Summary of the method: as §1

Binder | SPOT peptide array binding signal intensity
MKRSRPSRSIPYTTP | 72

target: ScMyo3; assay: as above
Summary of the method: as §1

Binder | SPOT peptide array binding signal intensity
MKRSRPSRSIPYTTP | 10.5

target: ScMyo5; assay: as above
Summary of the method: as §1

Binder | SPOT peptide array binding signal intensity
MKRSRPSRSIPYTTP | 8

target: ScNbp2; assay: as above
Summary of the method: as §1

Binder | SPOT peptide array binding signal intensity
MKRSRPSRSIPYTTP | 620

target: ScPex13; assay: as above
Summary of the method: as §1

Binder | SPOT peptide array binding signal intensity
MKRSRPSRSIPYTTP | 10

target: ScRvs167; assay: as above
Summary of the method: as §1

Binder | SPOT peptide array binding signal intensity
MKRSRPSRSIPYTTP | 19.8

target: ScSho1; assay: as above
Summary of the method: as §1

Binder | SPOT peptide array binding signal intensity
MKRSRPSRSIPYTTP | 351

target: ScSla1-D1-D2; assay: as above
Summary of the method: as §1

Binder | SPOT peptide array binding signal intensity
MKRSRPSRSIPYTTP | 126

target: ScSla1-D3; assay: as above
Summary of the method: as §1

Binder | SPOT peptide array binding signal intensity
MKRSRPSRSIPYTTP | 43.5

target: SpAbp1-D1; assay: as above
Summary of the method: as §1

Binder | SPOT peptide array binding signal intensity
MKRSRPSRSIPYTTP | 507

target: SpBbc1; assay: as above
Summary of the method: as §1

Binder | SPOT peptide array binding signal intensity
MKRSRPSRSIPYTTP | 15.5

target: SpBzz1-D1; assay: as above
Summary of the method: as §1

Binder | SPOT peptide array binding signal intensity
MKRSRPSRSIPYTTP | 239

target: SpBzz1-D2; assay: as above
Summary of the method: as §1

Binder | SPOT peptide array binding signal intensity
MKRSRPSRSIPYTTP | 1.5

target: SpCyk3; assay: as above
Summary of the method: as §1

Binder | SPOT peptide array binding signal intensity
MKRSRPSRSIPYTTP | 14

target: SpHof1; assay: as above
Summary of the method: as §1

Binder | SPOT peptide array binding signal intensity
MKRSRPSRSIPYTTP | 50.2

target: SpHof1-2; assay: as above
Summary of the method: as §1

Binder | SPOT peptide array binding signal intensity
MKRSRPSRSIPYTTP | 30

target: SpHof1-3; assay: as above
Summary of the method: as §1

Binder | SPOT peptide array binding signal intensity
MKRSRPSRSIPYTTP | 244

target: SpHse1; assay: as above
Summary of the method: as §1

Binder | SPOT peptide array binding signal intensity
MKRSRPSRSIPYTTP | 177

target: SpLsb1; assay: as above
Summary of the method: as §1

Binder | SPOT peptide array binding signal intensity
MKRSRPSRSIPYTTP | 4.5

target: SpLsb4; assay: as above
Summary of the method: as §1

Binder | SPOT peptide array binding signal intensity
MKRSRPSRSIPYTTP | 580

target: SpMyo1; assay: as above
Summary of the method: as §1

Binder | SPOT peptide array binding signal intensity
MKRSRPSRSIPYTTP | 82.5

target: SpNbp2; assay: as above
Summary of the method: as §1

Binder | SPOT peptide array binding signal intensity
MKRSRPSRSIPYTTP | 224

target: SpPex13; assay: as above
Summary of the method: as §1

Binder | SPOT peptide array binding signal intensity
MKRSRPSRSIPYTTP | 16

target: SpRvs167; assay: as above
Summary of the method: as §1

Binder | SPOT peptide array binding signal intensity
MKRSRPSRSIPYTTP | 10.8

target: SpSla1-D1-D2; assay: as above
Summary of the method: as §1

Binder | SPOT peptide array binding signal intensity
MKRSRPSRSIPYTTP | ≤ 0

target: SpSla1-D3; assay: as above
Summary of the method: as §1

Binder | SPOT peptide array binding signal intensity
MKRSRPSRSIPYTTP | 7
